Here are results for eight molecules from PubChem BioAssay (NCATS).

SMILES strings stand for the structures. Results filed as inconclusive are left out. A number with no mark means an inactive call. Activity calls are given as the source filed them. The call rests on the fitted dose curve; in most records, active means well fitted curve in the direction sought with a large enough effect; inconclusive means small, poorly fitted or top-dose-only effect, or another doubt; inactive means no such curve, though single readings can be large; an effect the other way counts as inactive or inconclusive.

Assay [1] deals with Cellular tumor antigen p53 (Homo sapiens) (UniProt P04637). Description: Primary qHTS for small molecule compounds that upregulate eGFP-tagged delta133p53alpha (in N-terminal) cells. (AID 2060322). Further: nearly all actives have a fitted effect of over 75% in size. Further: potency means the concentration at half of the fitted maximal effect.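 On activation: cells pre-induced with doxycycline then dosed without doxycycline; series mostly up to about 56 µM; 0% = DMSO vehicle and 100% = reference activator.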 The following applies: NCI-H358 eGFP-delta133p53alpha fluorescence, 24 h; activation: stronger effect = higher value. Put shortly: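 NCI-H358 cells pre-induced 24 h with 10 ng/ml doxycycline for eGFP-delta133p53alpha, plated dox-free and exposed 24 h at 37C to titrated compounds. Fixed, Hoechst-stained; gated GFP peak intensity by laser scanning cytometry, normalized to DMSO (0%) and 57.5 uM 5-azacytidine (100%).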

Assay [2] deals with Aldehyde dehydrogenase, mitochondrial (Homo sapiens) (UniProt P05091). Description: qHTS for Inhibitors of the Aldehyde Dehydrogenase Family (ALDH2) Primary screen (AID 2061308).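 Further: plate controls were vehicle for no effect and reference inhibitor for full effect; nearly all actives have a fitted effect of over 55% in size.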
Assay [3] deals with Retinaldehyde dehydrogenase 3 (Homo sapiens) (UniProt P47895). Description: qHTS for Inhibitors of the Aldehyde Dehydrogenase Family (ALDH1A3) Primary screen (AID 2061315).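 Further: plate controls were DMSO vehicle for no effect and reference inhibitor for full effect.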 In general terms: Quantitative high-throughput screening tests each substance at several concentrations.

Chain of Cellular tumor antigen p53 (Homo sapiens) (P04637 whole entry, looked up): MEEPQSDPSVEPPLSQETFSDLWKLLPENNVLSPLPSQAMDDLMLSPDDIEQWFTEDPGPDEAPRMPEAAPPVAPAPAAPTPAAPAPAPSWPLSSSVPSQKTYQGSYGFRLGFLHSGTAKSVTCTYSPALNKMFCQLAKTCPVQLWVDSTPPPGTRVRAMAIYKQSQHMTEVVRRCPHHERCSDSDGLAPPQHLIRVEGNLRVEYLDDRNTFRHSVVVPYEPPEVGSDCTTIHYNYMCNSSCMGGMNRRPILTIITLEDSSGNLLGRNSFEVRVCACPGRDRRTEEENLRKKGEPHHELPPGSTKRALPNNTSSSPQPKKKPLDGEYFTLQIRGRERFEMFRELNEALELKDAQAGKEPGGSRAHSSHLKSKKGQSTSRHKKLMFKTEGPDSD

Consider `CCC(C)CNCC(=O)N1CCC2SC=CC2C1COc1cccc(C)c1` (centres undefined), for which the activation in assay [1] is 17.9%. For the same molecule, the Potency result in assay [2] and in assay [3] was “inactive” throughout.
In the case of `O=C(/C=C/c1ccc(O)cc1)OC[C@@]1(O)C=C[C@@H]2C(C(=O)O)=CO[C@@H](O[C@@H]3O[C@H](CO)[C@@H](O)[C@H](O)[C@H]3O)[C@@H]21`, the activation in assay [1] is -4.46%. Also, the Potency result in assay [2] and in assay [3] was “inactive” each time.
For the molecule `C=CC(C)(O)CC/C=C(\C)C(=O)OC1CC2(C(=O)O)CCC3(C)C(=CCC4C5(C)CCC(OC6OC(COC7OCC(O)C(O)C7O)C(O)C(OC7OCC(O)C(O)C7O)C6OC6OC(CO)C(O)C(O)C6OC6OCC(O)C(O)C6O)C(C)(C)C5CCC43C)C2CC1(C)C` (centres undefined), the activation in assay [1] was -7.14%. For the same molecule, the activity change, negative = inhibition in assay [2] was 3.26% [at 11.2 µM]; in assay [3], -4.78% [at 11.2 µM].
Turning to `C[C@@H]1C(=O)O[C@H]2[C@H](O)C34[C@H]5C[C@@H](C(C)(C)C)C36[C@@H](OC(=O)[C@@H]6O)O[C@@]4(C(=O)O5)[C@@]12O` (some centres undefined), the activation in assay [1] is 0.763%. In addition, the Potency entry in assay [2] and in assay [3] was “inactive” in each case.
Take `COc1cc(C(=O)NC2CCN(C)CC2)ccc1Nc1ncc2c(n1)N(C1CCCC1)CC(F)(F)C(=O)N2C`: the activation in assay [1] was 29.5%. The Potency entry in assay [2] and in assay [3] was “inactive” each time.
As for `CC(C)=CCCC1(C)/C=C/C(OC(=O)C=C(C)C)C(C)(O)/C=C/C(=O)/C(CO)=C\C1` (centres undefined), the Potency in assay [1] is 10.4 µM (active). In addition, the Potency entry in assay [2] and in assay [3] was “inactive” throughout.
Turning to `N=c1nc2n(cc1F)C1OC(CO)C(O)C1O2` (centres undefined), the activation in assay [1] is 0.333%. Moreover, the Potency result in assay [2] and in assay [3] was “inactive” in each case.
`CC1C/C=C/C=C\CCCCC(O)C/C=C/C(=O)O1` (centres undefined): in assay [1], the activation was -17.9%. The Potency result in assay [2] and in assay [3] was “inactive” in each case.
